High-throughput results deposited in PubChem BioAssay by National Center for Advancing Translational Sciences (NCATS).
Sampled rows, rich in hits. Any-hit rate of the full collection: about 1.3%.
TRPML1 agonist: agonists of human TRPML1 channel; activation, % (test concentration not listed); Q9GZU1; 410,000 compounds, 0.12% hits; TRPML1-expressing cells, Ca2+ dye fluorescence, FDSS; in the data active = activation above about 50%; inconclusive = mostly about 30% to 49%; note: 0% is about no effect
Target sequence (Q9GZU1 whole entry, looked up): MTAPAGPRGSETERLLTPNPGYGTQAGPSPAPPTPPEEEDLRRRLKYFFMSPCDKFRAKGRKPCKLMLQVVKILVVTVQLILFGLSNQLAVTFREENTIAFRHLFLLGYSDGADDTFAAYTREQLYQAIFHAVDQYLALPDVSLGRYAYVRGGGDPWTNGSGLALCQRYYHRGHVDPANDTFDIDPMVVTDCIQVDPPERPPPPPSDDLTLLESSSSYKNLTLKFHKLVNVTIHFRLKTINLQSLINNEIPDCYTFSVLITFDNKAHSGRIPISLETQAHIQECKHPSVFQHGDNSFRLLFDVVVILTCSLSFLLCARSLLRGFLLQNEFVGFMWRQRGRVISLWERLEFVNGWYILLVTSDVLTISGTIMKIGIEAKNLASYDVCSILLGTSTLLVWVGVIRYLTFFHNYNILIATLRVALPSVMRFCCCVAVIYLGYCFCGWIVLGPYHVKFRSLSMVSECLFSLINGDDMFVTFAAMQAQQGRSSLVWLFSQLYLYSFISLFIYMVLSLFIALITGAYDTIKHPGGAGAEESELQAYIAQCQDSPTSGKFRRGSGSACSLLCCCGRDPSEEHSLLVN
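TRPML1-DL cells, Tet-induced overnight (~16 h, 37 degrees C), loaded 45-90 min at room temperature with Ca8 no-wash calcium dye plus quencher. FDSS fluorescence: 10 s baseline, compound pin-transfer, 110 s agonist read, then EC80 54-4 (4uM final) and 110 s antagonist read.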
12-LOX inh: inhibitors of human 12S-lipoxygenase ALOX12. purified 12hLO, xylenol orange hydroperoxide absorbance. Potency, µM (titrated, usually from 108 µM), without a hit: at the top dose activity change, negative = inhibition, most hits filed as inhibitors. 580,000 compounds, 1.1% hits. AID 1671190; note: potency is the fitted concentration of half-maximal effect; % is set by controls: 0 for no effect and ±100 for the full control effect
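Purified human 12hLO (150 nM final) in 25 mM Hepes, 0.01% Triton X-100, pH 7.0 was preincubated 15 min at room temperature with compound. Then 40 uM arachidonic acid was added, 30 min. Hydroperoxide was read by Fe-XO absorbance ratio 573/405 nm.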
Vif-A3G inh: Vif-A3G binding inhibition; HeLa A3G-eYFP + Vif (tagged APOBEC3G with the HIV-1 protein that degrades it), YFP fluorescence, overnight; Potency, µM (titrated, usually from 46.1 µM), without a hit: at the top dose activity, negative = active, hits mostly inhibitors; 410,000 compounds, 0.076% hits; AID 602310; note: potency is the fitted concentration of half-maximal effect; % is set by controls: 0 for no effect and ±100 for the full control effect; nearly all actives have a fitted effect of over 60% in size
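HeLa cells stably expressing Vif and C-terminally eYFP-tagged A3G, seeded overnight at 37 deg C, then exposed to compound by pintool overnight at 37 deg C. Rise in yellow fluorescence (Ex 488/Em 500-530, Acumen) marks blocked Vif-driven A3G degradation.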
TRPML1 inh: human mucolipin-1 channel inhibition | 390,000 compounds, 0.02% hits | Q9GZU1 | activity change, negative = inhibition, % (concentration not given with the values) | TRPML1-inducible cells, Ca2+ dye fluorescence, FDSS; stronger effect = lower value; inhibition of EC80 agonist-evoked calcium signal; in the data active = activity change below about -50%; inconclusive = between about -30% and that limit;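 note: stimulus is agonist 54-4 at its EC80 concentration; % is set by controls: 0 for no effect and ±100 for the full control effect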
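Tet-induced TRPML1-DL cells loaded with Ca8 no-wash calcium dye were read kinetically on FDSS. Compound addition was followed by EC80 agonist 54-4 (4 uM final); inhibition was read over 110 s.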
Glioma ERSR ind: inducers of ER stress response in human glioma cells. U87-MG GRP78 promoter luciferase reporter, 16 h. Potency, µM, for the others: top-dose activation, hits mostly activators. 420,000 compounds, 0.02% hits. AID 602332; note: potency is the fitted concentration of half-maximal effect; series mostly up to about 76 µM; % of control where 0% means no effect; nearly all actives have a fitted effect of over 35% in size
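Stably transfected U87-MG human glioma cells carrying a GRP78-based luminescent sensor were seeded at 1000 cells/well, pin-dosed with compounds and incubated 16 h. Luciferase reagent was then added, and end-point luminescence was read after 10 min at room temperature.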
Vif-APOBEC3F blk: blocks the Vif interaction with APOBEC3F; HeLa A3F-eYFP + Vif (tagged APOBEC3F with the HIV-1 protein that degrades it), YFP fluorescence increase; Potency, µM (highest dose often 46.1 µM), without a hit: at the top dose activity, negative = active; 390,000 compounds, 0.2% hits; note: potency is the fitted concentration of half-maximal effect; % of control where 0% means no effect; nearly all actives have a fitted effect of over 65% in size
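HeLa cells stably expressing Vif plus C-terminally eYFP-tagged A3F were seeded, incubated overnight at 37 deg C, dosed with compound, incubated overnight again at 37 deg C. Yellow fluorescence (Ex 488/Em 500-530) reported blocked Vif-mediated A3F-eYFP degradation.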
* hit, by the source's call; u = inconclusive; x = no result shown; ! = not active in a repeat. Unless noted, calls come from the whole dose curve; as a rule, active = well fitted curve in the direction sought with a large enough effect; inconclusive = small, poorly fitted or top-dose-only effect, or another doubt; inactive = no such curve, though single readings can be large; an effect the other way counts as inactive or inconclusive.

SMILES	TRPML1 agonist	12-LOX inh	Vif-A3G inh	TRPML1 inh	Glioma ERSR ind	Vif-APOBEC3F blk
COc1cccc(C(=O)Nc2ccc3oc(=O)ccc3c2)c1	x	18.1%	x	x	x	x
COc1ccc2[nH]c(C)c(C(=O)CN(C)CC(OC)OC)c2c1	-0.3	x	-2.3%	x	-4.9%	x
CN1C(=O)c2ccc(N3CCCC3)cc2C1=O	5.3	u	2.0%	2.3	2.0%	-5.9%
COc1ccccc1-c1cncnc1-n1ccnc1	x	25.1µM*	x	x	-2.1%	x
C=C(C)Cn1c(SCCCCC)nc2c1c(=O)n(C)c(=O)n2C	x	-7.9%	x	x	x	x
COc1cccc(-c2noc(-c3cccc(Br)c3)n2)c1	x	14.4%	x	x	x	x
COc1ccc(NCc2cc3ccc(OC)cc3n(CC(=O)Nc3cc(Cl)ccc3C)c2=O)cc1	6.1	-14.4%	-3.6%	15.2	-2.8%	-0.9%
COC(=O)CNc1ccc(C(=O)OC)cc1	x	-74.6%	x	x	x	x
Cn1cccc1/C=C1\SC(=S)N(NC(=O)c2ccccc2O)C1=O	0.6	-14.7%	-8.6%	-0.1	-2.4%	-23.0%
COc1cc(OC)c(CC2C(=O)Nc3cc(Cl)ccc32)c(OC)c1 (stereo not drawn)	x	17.8µM*	x	x	x	x
COc1ccc(-c2cc3ccc(OS(=O)(=O)c4ccccc4)cc3oc2=O)cc1OC	x	5.1%	x	x	x	x
Cc1cc(-c2csc(NC3CC3)n2)c(C)n1-c1c(C)n(C)n(-c2ccccc2)c1=O	x	-23.6%	x	x	x	x
Cc1ccc(NC(=S)NCc2ccc3c(c2)OCO3)c(C)c1	3.2	39.8µM*	-2.1%	-6.0	3.2%	x
CC(C)C(=O)NC(=S)/C=C1/N(C)c2ccccc2C1(C)C	-0.2	35.5µM*	-0.1%	8.5	-3.0%	-4.2%
Cc1ccc(OC2(C(=O)NC(C)c3nn[nH]n3)CCNCC2)cc1 (stereo not drawn)	x	-7.3%	x	x	x	x
CC(=Nc1ccc(Cl)cc1N)c1c(O)cc(C)oc1=O	x	35.5µM*	x	x	x	x
Cc1nc2ccccn2c1-c1ccnc(=S)[nH]1	-0.3	15.8µM*	-0.3%	14.3	-0.2%	6.2%
CCOc1ccc(NC2=NCC(=O)N2Cc2cccs2)cc1	1.6	35.5µM*	-2.1%	17.5	3.5%	0.7%
COC(=O)c1ccc(COc2ccccc2/C=N/Nc2cccc(C(=O)O)c2)cc1	0.1	u	5.1%	4.7	-3.5%	-4.3%
CNNCc1ccc(C(=O)NC(C)C)cc1	0.8	12.2µM*!	0.0%	-6.5	-1.7%	0.2%
Cc1cccc(-n2c(=O)c3c(cc(C)n3C)n(CC(=O)Nc3c(C)cccc3C)c2=O)c1	x	70.8µM*	x	x	x	x
CC(C)(Cc1ccc(O)cc1)NC(=O)CC(=O)N/N=C/c1ccc([N+](=O)[O-])cc1	-0.2	1.0%	-11.2%	-3.3	-2.0%	10.8%
COc1ccc(Cl)c2sc(N(CCN(C)C)C(=O)CCS(=O)(=O)c3ccc(C)cc3)nc12	-0.5	15.8µM*	0.5%	40.3	-3.3%	2.7%
O=C(CCc1ncc(-c2ccc(F)cc2)o1)N1CCN(S(=O)(=O)c2cccc(Cl)c2)CC1	x	-6.8%	x	x	x	x
Cc1ccc(C(=O)C2=C(O)C(=O)N(Cc3ccco3)C2c2cccc(Br)c2)o1 (stereo not drawn)	4.4	u	0.2%	-27.1	1.1%	-6.3%
SMILES	TRPML1 agonist	12-LOX inh	Vif-A3G inh	TRPML1 inh	Glioma ERSR ind	Vif-APOBEC3F blk
Cc1ccc(N=C2NC(=O)/C(=C/c3cccn3C)S2)cc1	1.4	u	5.01µM*	-9.5	1.6%	u
CCCC1=NN(c2ccc([N+](=O)[O-])cc2)C(=O)/C1=C\N(C)C	1.5	44.7µM*	-3.4%	1.4	-0.1%	13.1%
CC(C)(C)C(=O)NC(=S)NCc1ccccc1	1.1	39.8µM*	-3.3%	-8.5	-1.7%	11.3%
COC(=O)[C@H]1[C@H](CO)[C@H]2Cn3c(ccc(Br)c3=O)[C@H]2N1C(C)=O	x	-22.2%	x	x	x	x
COc1ccc(C(=O)NNC(=O)C(=O)/C=C(\O)c2ccc(C)cc2)cc1	-1.2	35.5µM*	-7.2%	11.3	-1.8%	-13.5%
Cc1ccc(C(=O)NC(=S)/C=C2\N(C)c3ccccc3C2(C)C)cc1	1.9	10µM*	6.4%	42.9	0.7%	-7.3%
CC(=O)NC(CCc1ccc(Cl)c(Cl)c1)c1cccc(O)c(=O)c1 (stereo not drawn)	0.1	39.8µM*	-19.6%	-5.2	-6.1%	-5.2%
COc1ccc(/C=C(\CC(=O)O)c2nc3ccccc3s2)cc1O	0.0	-11.4%	-2.6%	10.3	2.9%	-5.9%
CCN(CC)C(=O)Oc1ccc2c(=O)c(-c3ccccc3)c(C(F)(F)F)oc2c1	x	-2.0%	x	x	x	x
CCC(=O)Nc1ccccc1-c1nc2ccccc2[nH]c1=O	-0.6	1.6%	-4.5%	-11.3	-3.1%	-24.1%
